Measured values taken from publication PMC11062922 (Nature Chemical Biology, 2023).
Where two headings read alike, the source gives them in different places.

How the values were obtained:
[1] = test system: ACVR1B; conditions: read-out: apparent Kd, n = 1
[2] = test system: AURKB; conditions: read-out: apparent Kd, n = 1

Lestaurtinib
potency estimated from few doses ([1]; compound concentrations:100 nM and 1000 nM (sheet 'Lestaurtinib' of Supplementary Table 1),run:Lestaurtinib_02741_R3,Plate:MR023): 712 nM
potency estimated from few doses ([1]; compound concentrations:100 nM and 1000 nM (sheet 'Lestaurtinib' of Supplementary Table 1),run:Lestaurtinib_02748_R1,Plate:MR024): 417 nM
potency estimated from few doses ([1]; compound concentrations:100 nM and 1000 nM (sheet 'Lestaurtinib' of Supplementary Table 1),run:Lestaurtinib_02748_R2,Plate:MR024): 745 nM
potency estimated from few doses ([1]; compound concentrations:100 nM and 1000 nM (sheet 'Lestaurtinib' of Supplementary Table 1),run:Lestaurtinib_02752_R3,Plate:MR025): 724 nM
potency estimated from few doses ([1]; compound concentrations:100 nM and 1000 nM (sheet 'Lestaurtinib' of Supplementary Table 1),run:Lestaurtinib_02765_R1,Plate:MR026): 811 nM
potency estimated from few doses ([1]; compound concentrations:100 nM and 1000 nM (sheet 'Lestaurtinib' of Supplementary Table 1),run:Lestaurtinib_02765_R2,Plate:MR026): 488 nM
potency estimated from few doses ([1]; compound concentrations:100 nM and 1000 nM (sheet 'Lestaurtinib' of Supplementary Table 1),run:Lestaurtinib_02766_R3,Plate:MR027): 495 nM
potency estimated from few doses ([1]; compound concentrations:100 nM and 1000 nM (sheet 'Lestaurtinib' of Supplementary Table 1),run:Lestaurtinib_02768_R2,Plate:MR028): 577 nM
potency estimated from few doses ([1]; compound concentrations:100 nM and 1000 nM (sheet 'Lestaurtinib' of Supplementary Table 1),run:Lestaurtinib_02768_R3,Plate:MR028): 533 nM
potency estimated from few doses ([1]; compound concentrations:100 nM and 1000 nM (sheet 'Lestaurtinib' of Supplementary Table 1),run:Lestaurtinib_02795_R1,Plate:MR022): 857 nM
potency estimated from few doses ([1]; compound concentrations:100 nM and 1000 nM (sheet 'Lestaurtinib' of Supplementary Table 1),run:Lestaurtinib_02795_R2,Plate:MR022): 563 nM
potency estimated from few doses ([1]; compound concentrations:100 nM and 1000 nM (sheet 'Lestaurtinib' of Supplementary Table 1),run:Lestaurtinib_02795_R3,Plate:MR022): 806 nM
potency estimated from few doses ([1]; compound concentrations:100 nM and 1000 nM (sheet 'Lestaurtinib' of Supplementary Table 1),run:Lestaurtinib_02802_R1,Plate:MR029): 480 nM
potency estimated from few doses ([1]; compound concentrations:100 nM and 1000 nM (sheet 'Lestaurtinib' of Supplementary Table 1),run:Lestaurtinib_02802_R2,Plate:MR029): 584 nM
potency estimated from few doses ([1]; compound concentrations:100 nM and 1000 nM (sheet 'Lestaurtinib' of Supplementary Table 1),run:Lestaurtinib_02802_R3,Plate:MR029): 656 nM
potency estimated from few doses ([1]; compound concentrations:100 nM and 1000 nM (sheet 'Lestaurtinib' of Supplementary Table 1),run:Lestaurtinib_02896_R1,Plate:MR030): 549 nM
potency estimated from few doses ([1]; compound concentrations:100 nM and 1000 nM (sheet 'Lestaurtinib' of Supplementary Table 1),run:Lestaurtinib_02896_R3,Plate:MR030): 494 nM
potency estimated from few doses ([1]; compound concentrations:100 nM and 1000 nM (sheet 'Lestaurtinib' of Supplementary Table 1),run:Lestaurtinib_03172_R1,Plate:MR031): 377 nM
potency estimated from few doses ([1]; compound concentrations:100 nM and 1000 nM (sheet 'Lestaurtinib' of Supplementary Table 1),run:Lestaurtinib_03172_R2,Plate:MR031): 568 nM
potency estimated from few doses ([1]; compound concentrations:100 nM and 1000 nM (sheet 'Lestaurtinib' of Supplementary Table 1),run:Lestaurtinib_03172_R3,Plate:MR031): 598 nM
potency estimated from few doses ([1]; compound concentrations:100 nM and 1000 nM (sheet 'Lestaurtinib' of Supplementary Table 1),run:Lestaurtinib_03252_R2,Plate:MR032): 547 nM
potency estimated from few doses ([1]; compound concentrations:100 nM and 1000 nM (sheet 'Lestaurtinib' of Supplementary Table 1),run:Lestaurtinib_03260_R2,Plate:MR033): 551 nM
potency estimated from few doses ([1]; compound concentrations:100 nM and 1000 nM (sheet 'Lestaurtinib' of Supplementary Table 1),run:Lestaurtinib_03260_R3,Plate:MR033): 778 nM
potency estimated from few doses ([2]; compound concentrations:100 nM and 1000 nM (sheet 'Lestaurtinib' of Supplementary Table 1),run:Lestaurtinib_02339_R1,Plate:MR001): 261 nM
potency estimated from few doses ([2]; compound concentrations:100 nM and 1000 nM (sheet 'Lestaurtinib' of Supplementary Table 1),run:Lestaurtinib_02339_R2,Plate:MR001): 143 nM
potency estimated from few doses ([2]; compound concentrations:100 nM and 1000 nM (sheet 'Lestaurtinib' of Supplementary Table 1),run:Lestaurtinib_02364_R1,Plate:MR002): 260 nM
potency estimated from few doses ([2]; compound concentrations:100 nM and 1000 nM (sheet 'Lestaurtinib' of Supplementary Table 1),run:Lestaurtinib_02364_R2,Plate:MR002): 159 nM
potency estimated from few doses ([2]; compound concentrations:100 nM and 1000 nM (sheet 'Lestaurtinib' of Supplementary Table 1),run:Lestaurtinib_02364_R3,Plate:MR002): 220 nM
potency estimated from few doses ([2]; compound concentrations:100 nM and 1000 nM (sheet 'Lestaurtinib' of Supplementary Table 1),run:Lestaurtinib_02367_R2,Plate:MR003): 304 nM
potency estimated from few doses ([2]; compound concentrations:100 nM and 1000 nM (sheet 'Lestaurtinib' of Supplementary Table 1),run:Lestaurtinib_02381_R1,Plate:MR004): 278 nM
potency estimated from few doses ([2]; compound concentrations:100 nM and 1000 nM (sheet 'Lestaurtinib' of Supplementary Table 1),run:Lestaurtinib_02381_R2,Plate:MR004): 232 nM
potency estimated from few doses ([2]; compound concentrations:100 nM and 1000 nM (sheet 'Lestaurtinib' of Supplementary Table 1),run:Lestaurtinib_02407_R2,Plate:MR005): 132 nM
potency estimated from few doses ([2]; compound concentrations:100 nM and 1000 nM (sheet 'Lestaurtinib' of Supplementary Table 1),run:Lestaurtinib_02407_R3,Plate:MR005): 268 nM
potency estimated from few doses ([2]; compound concentrations:100 nM and 1000 nM (sheet 'Lestaurtinib' of Supplementary Table 1),run:Lestaurtinib_02422_R1,Plate:MR006): 157 nM
potency estimated from few doses ([2]; compound concentrations:100 nM and 1000 nM (sheet 'Lestaurtinib' of Supplementary Table 1),run:Lestaurtinib_02437_R3,Plate:MR007): 26.5 nM
potency estimated from few doses ([2]; compound concentrations:100 nM and 1000 nM (sheet 'Lestaurtinib' of Supplementary Table 1),run:Lestaurtinib_02438_R2,Plate:MR008): 158 nM
